The values that follow come from PubChem BioAssay AID782 (Emory University Molecular Libraries Screening Center, 2007).

In all, about 220,000 compounds went through this assay and about 800 (0.36%) were called active. Many of the other results were omitted from the sample, so actives are more common in it than they were. Unmarked numbers belong to inactive results.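 Rule for the calls: active = inhibition above about 30% (limit read from the data); inactive = the rest.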

Sequence of Eukaryotic translation initiation factor 4E (Mus musculus) + Eukaryotic translation initiation factor 4 gamma 1 (Homo sapiens) (P63073 whole entry, looked up, the tested form may be a part): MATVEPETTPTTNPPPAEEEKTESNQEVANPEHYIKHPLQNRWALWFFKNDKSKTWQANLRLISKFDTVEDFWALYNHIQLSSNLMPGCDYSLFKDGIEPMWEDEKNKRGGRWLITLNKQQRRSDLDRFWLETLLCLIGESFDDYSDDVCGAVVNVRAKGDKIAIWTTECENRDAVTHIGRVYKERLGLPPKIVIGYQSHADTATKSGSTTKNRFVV
Sequence of Eukaryotic translation initiation factor 4E (Mus musculus) + Eukaryotic translation initiation factor 4 gamma 1 (Homo sapiens) (Q04637 whole entry, looked up, the tested form may be a part): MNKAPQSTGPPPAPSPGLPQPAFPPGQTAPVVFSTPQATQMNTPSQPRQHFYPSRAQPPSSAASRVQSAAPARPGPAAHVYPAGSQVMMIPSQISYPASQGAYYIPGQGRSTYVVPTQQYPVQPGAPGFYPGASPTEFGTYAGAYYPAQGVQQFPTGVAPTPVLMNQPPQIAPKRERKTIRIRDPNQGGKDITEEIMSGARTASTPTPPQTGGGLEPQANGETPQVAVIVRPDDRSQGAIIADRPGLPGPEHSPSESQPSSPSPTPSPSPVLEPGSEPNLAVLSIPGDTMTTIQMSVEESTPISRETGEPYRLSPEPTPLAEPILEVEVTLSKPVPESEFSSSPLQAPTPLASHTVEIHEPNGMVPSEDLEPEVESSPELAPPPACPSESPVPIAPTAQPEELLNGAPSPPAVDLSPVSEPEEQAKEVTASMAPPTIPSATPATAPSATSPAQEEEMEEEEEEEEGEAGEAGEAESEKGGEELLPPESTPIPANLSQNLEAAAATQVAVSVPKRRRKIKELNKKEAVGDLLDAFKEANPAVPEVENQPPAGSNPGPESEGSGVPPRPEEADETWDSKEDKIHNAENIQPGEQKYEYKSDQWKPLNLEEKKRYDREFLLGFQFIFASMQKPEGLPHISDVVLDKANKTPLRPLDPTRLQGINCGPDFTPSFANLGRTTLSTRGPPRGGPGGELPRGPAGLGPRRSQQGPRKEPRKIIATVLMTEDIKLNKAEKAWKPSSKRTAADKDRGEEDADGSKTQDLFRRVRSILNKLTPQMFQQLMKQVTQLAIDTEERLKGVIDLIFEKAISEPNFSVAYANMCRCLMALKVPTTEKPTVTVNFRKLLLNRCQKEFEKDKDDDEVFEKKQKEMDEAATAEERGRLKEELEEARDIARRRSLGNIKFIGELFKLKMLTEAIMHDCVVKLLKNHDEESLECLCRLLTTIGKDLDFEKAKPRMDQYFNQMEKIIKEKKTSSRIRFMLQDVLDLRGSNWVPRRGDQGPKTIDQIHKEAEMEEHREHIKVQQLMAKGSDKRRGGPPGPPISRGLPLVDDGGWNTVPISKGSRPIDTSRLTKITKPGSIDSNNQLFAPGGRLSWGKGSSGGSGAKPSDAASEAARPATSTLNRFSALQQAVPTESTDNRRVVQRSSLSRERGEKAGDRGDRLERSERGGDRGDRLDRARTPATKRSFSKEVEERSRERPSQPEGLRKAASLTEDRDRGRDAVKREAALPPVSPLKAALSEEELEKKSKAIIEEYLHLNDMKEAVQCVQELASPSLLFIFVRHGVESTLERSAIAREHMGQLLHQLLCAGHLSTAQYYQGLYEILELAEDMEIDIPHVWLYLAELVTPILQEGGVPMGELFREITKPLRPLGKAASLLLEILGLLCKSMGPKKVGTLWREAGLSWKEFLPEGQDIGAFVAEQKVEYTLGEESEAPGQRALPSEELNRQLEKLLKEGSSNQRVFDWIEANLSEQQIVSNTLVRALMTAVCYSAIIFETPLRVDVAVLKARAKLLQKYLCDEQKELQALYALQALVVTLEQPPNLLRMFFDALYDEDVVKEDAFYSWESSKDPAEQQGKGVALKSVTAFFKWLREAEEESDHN

The assay addresses Eukaryotic translation initiation factor 4E (Mus musculus) + Eukaryotic translation initiation factor 4 gamma 1 (Homo sapiens) (UniProt P63073+Q04637). In words: blockers of eIF4G binding by eIF4E – biochemical, uHTS, TR-FRET, eIF4GI fragment, primary screen (AID 782).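 Note: 0% = full FRET control wells and 100% = background wells lacking eIF4GI fragment.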 The note with it: TR-FRET eIF4E-eIF4GI(517-606) binding, 2 h; at 21.7 µM; stronger effect = higher value. For orientation: In TR-FRET formats the signal depends on donor and acceptor labels being close together.
By inhibition is commonly meant the drop in the measured response relative to a control, in per cent. For `CC(C)(C)CN1C(=O)C(=O)NC[C@H]1Cc1cccc2ccccc12`, the inhibition was 3.22%.
Then `Cc1nc(Cl)c(C#N)c2c1CCCC2`, with 5.36%.
Then `CC(C)N(C(=O)c1ccc(-c2ccccc2F)cc1)C(C)C`, with 6.78%; and `CCOc1ccc(-n2cnc3c(=O)[nH]c(N)nc32)cc1`, with -1.7%.
On to `COC(=O)c1ccc(CSc2nc3ccccc3c(=O)n2-c2cccc(OC)c2)o1`, for which the inhibition was 2.4%.
With `CCC(C)(C)NC(=O)CN(C(=O)C(=O)Nc1ccc2c(c1)OCCO2)C(C)(C)CC`, the inhibition is 1.1%.
Then `CCOc1ccc(C2c3[nH]c4ccccc4c3CCN2Cc2cn(CC)nc2C)cc1` (stereo not given), with 1.87%.
In the case of `COc1ccc(CCNS(=O)(=O)c2cccc3cccnc23)cc1OC` it was 4.09%.
On to `Cc1ccc(SCC(=O)Nc2ccc3c(c2)OCCO3)cc1`, for which the inhibition was 0.94%.
Then `CCn1c(NC(=O)c2nn(C)cc2Br)nc2ccccc21`, with 2.02%.
For the molecule `O=C(Nc1ccc(-c2csc(Nc3cccc(C(F)(F)F)c3)n2)cc1)c1cccc(C(F)(F)F)c1`, the inhibition was -4.77%.
In the case of `COc1ccccc1OCC(=O)O/N=C(\N)c1ccccn1` it was 4.41%.
For `O=C(c1ccc(Br)o1)N(c1ccccn1)C1CCCCC1`, the inhibition is 1.85%.
Then `COc1ccc(/C(N)=N/OC(=O)CCCc2ccccc2)cc1`, with -2.25%; and `O=C(NC(Cc1c[nH]c2ccccc12)C(=O)O)/C(=C/c1ccco1)NC(=O)c1ccccc1` (stereo not given), with 1.5%; and `O=C1c2ccccc2C(O)N1Cc1ccccc1Cl` (stereo not given), with 43.6% (active).
Take `O=C(CSc1nnc(-c2ccc([N+](=O)[O-])cc2)o1)Nc1ccccn1`: the inhibition was -0.57%.
On to `Cn1c(CNC(=O)c2ccccc2F)nnc1SCc1ccc(F)cc1`, for which the inhibition is 15.6%.
Take `FC(F)(F)Oc1ccc(-c2cn3cccnc3n2)cc1`: the inhibition was -1.02%.
As for `COCCn1c(C)cc(C(=O)CSc2nc3ccccc3c(=O)n2C(C)COC)c1C` (stereo not given), the inhibition is -1.77%.
For `COCc1cc(=O)[nH]c(-c2ccc(C(F)(F)F)cc2)n1`, the inhibition was -4.61%.
Then `CCCCn1c(O)c(N=NC(=O)Cn2c(C(F)(F)F)nc3ccccc32)c2ccccc21`, with 16%; and `C=CCn1c(-c2ccc3[nH]c(C)c(C)c3c2)n[nH]c1=S`, with 31.9% (active); and `CCc1nnc(NC(=O)Cc2cccs2)s1`, with 28.2%.
As for `O=C1Nc2cc(Cl)c(Cl)cc2N(O)N1c1ccccc1Cl`, the inhibition was 0.39%.
Take `Cc1ccc(C)c2c1cc(C)c1nnc(SCC(=O)Nc3cccc(C(=O)O)c3)n12`: the inhibition is 92.4% (active).
With `O=c1cc(O)nc(SCc2ccccc2Cl)[nH]1`, the inhibition is -11.7%.
With `O=C(C1CCCN1S(=O)(=O)c1ccc(Br)cc1)N1CCOCC1` (stereo not given), the inhibition was -1.1%.
`Cc1ccc(NC(=S)NC(NC(=O)Cc2cccc3ccccc23)C(Cl)(Cl)Cl)cc1` (stereo not given): the inhibition was -28%.
Consider `S=c1[nH]nc(-c2ccco2)n1/N=C/c1ccccc1`, for which the inhibition is -0.4%.
On to `Cc1c(-c2cccc(Cl)c2)nc2ccccc2c1C(=O)OCC(=O)N(C)C1CCS(=O)(=O)C1` (stereo not given), for which the inhibition was 2.67%.
Regarding `CC1(C)CC(N(Cc2ccccc2)C(=O)Cc2ccccc2)CCO1` (stereo not given), the inhibition is 1.78%.
As for `Cc1cc(C(=O)N/N=C/c2ccccc2[N+](=O)[O-])c(C)o1`, the inhibition was 2.6%.
Then `CC(C)CNc1ncnc2c1cnn2Cc1ccc(Cl)cc1`, with -0.57%; and `COc1ccccc1NC(=O)CSc1nc2sc(C)c(C)c2c(=O)n1Cc1ccco1`, with -13.8%.
Then `CC(=O)Nc1cccc(/C(C)=N/NC(=O)c2c(-c3ccccc3Cl)noc2C)c1`, with 1.91%; and `COC(=O)[C@@H]1C[C@@]2(O)[C@H](O)[C@H](O)[C@H](O)C[C@H]2N1Cc1ccc(C)s1`, with -1.88%.
In the case of `CCOC(=O)C1=NN(c2ccc(Cl)cc2)/C(=C/C2=NCCc3cc(OC)c(OC)cc32)S1` it was 2.69%.
Take `CCCn1nc2cc(C(=O)NCc3ccccc3)ccc2c1OCC`: the inhibition is 5.83%.
With `C=CCn1c(SCC(=O)Nc2nc3ccccc3s2)nnc1-c1ccccc1O`, the inhibition was 6.76%.
In the case of `Cc1ccc(NC(=O)/C(=C\c2ccccc2)NC(=O)c2ccco2)cc1` it was -2.75%; in that of `C=C(C)C(=O)O[C@H]1C/C(C)=C\C(=O)/C=C(\C)[C@H](O)[C@@H]2OC(=O)C(=C)[C@@H]21`, 2.79%.
In the case of `C/C(=N\NC(=S)Nc1ccc(C)cc1)c1cc2ccccc2o1`, the inhibition was -0.73%.
In the case of `C=CCn1c(SCC(=O)NCc2ccccc2)nnc1-c1cc(Br)ccc1O` it was 4.21%; in that of `Cc1cc(-c2n[nH]c(=S)n2/N=C/c2ccco2)n[nH]1`, -0.15%; in that of `O=C(/C=C\c1ccc2c(c1)OCO2)NC1(C(=O)Nc2ccc3c(c2)OCCO3)CCCCC1`, 3.6%.
Regarding `CCNC(=S)N1CCN(CCN=CC2=C(O)CC(C)(C)CC2=O)CC1`, the inhibition is 2.72%.
In the case of `Oc1c(C(c2ccccn2)N2CCOCC2)ccc2cccnc12` (stereo not given), the inhibition was 5.26%.
Then `Cc1cc2cc(CNC(=O)c3ccc(S(=O)(=O)N4CCOCC4)cc3)ccc2[nH]1`, with -23.9%; and `O=S(=O)(Cc1noc(-c2ccc(OC(F)(F)F)cc2)n1)c1ccc(F)cc1`, with -0.8%.
In the case of `Cc1cc2nc3c(=O)n(Cc4ccccc4)c(=O)[nH]c3nc2cc1N` it was 7.59%.
In the case of `COc1ccc(/C=C/C(=O)Nc2ccc(C)cc2)cc1S(=O)(=O)N1CCOCC1` it was -7.24%.
As for `Cc1cc(C)cc(NC(=O)COC(=O)c2cc(C)oc2C)c1`, the inhibition was -0.87%.
Then `Cc1ccc(N2C(=O)c3ccccc3C2(O)c2ncc[nH]2)cc1` (stereo not given), with 55.4% (active); and `CC(C)(C)NC(=O)Cn1cnc2cc([N+](=O)[O-])ccc2c1=O`, with 6.94%; and `O=C(NCc1ccccn1)c1ccc2nc(-c3ccco3)c(-c3ccco3)nc2c1`, with 2.59%.
In the case of `O=[N+]([O-])c1cc(Cl)cc(/C=N/NC(=S)Nc2cc(S(=O)(=O)N3CCOCC3)ccc2Cl)c1O` it was 37.9% (active); in that of `Cc1cc(Br)ccc1SCC(=O)OCC(=O)NCc1ccc2c(c1)OCO2`, 2.11%.
Consider `NC(N)=NCCCc1cn(CC(=O)N2CCNCC2)nn1`, for which the inhibition was 0.73%.
Then `Cc1ccnc(NC(=O)C(C)N2C(=O)c3ccccc3C2=O)c1` (stereo not given), with 1.43%; and `CC(C)(C)c1ccc(/C=C2\SC(=O)N=C2N)cc1`, with 2.64%; and `CC1=CC2=NC(=O)/C(=C/c3coc4ccccc4c3=O)C(=N)N2O1`, with -3.42%.
Then `CC(NC(=S)NNS(=O)(=O)c1ccc(C(C)(C)C)cc1)c1ccccc1` (stereo not given), with 96.5% (active).
For `CCc1ccc(N(CC(=O)Nc2sc3c(c2C(=O)OC)CCCC3)S(C)(=O)=O)cc1`, the inhibition was 1.86%.
`CCn1c(SCC(=O)N/N=C/c2ccccc2OCC(=O)O)nnc1-c1ccc(C(C)(C)C)cc1`: the inhibition was -4.63%.
Consider `Fc1c(F)c(C(F)(F)F)c(F)c(F)c1N1CCN(c2ccc3nnc(C(F)(F)F)n3n2)CC1`, for which the inhibition was 35.1% [fluorescence artefact?] (active).
With `C=CCn1c(-c2sc(-c3ccccc3)nc2C)n[nH]c1=S`, the inhibition was 3.95%.
On to `CC(=O)Nc1ccc(S(=O)(=O)N(C)c2ccc(OCC(=O)OCC(=O)N3CCCCC3)cc2)cc1`, for which the inhibition was -2.79%.
For the molecule `Cc1ccc(OS(=O)(=O)c2ccc(-c3csc(C)n3)s2)c(C)c1`, the inhibition is -1.07%.
Then `COC(=O)Cc1csc(/N=C/c2c(O)n(-c3cccc(C(F)(F)F)c3)c(=O)c3ccccc23)n1`, with 1.31%; and `COc1ccc(N2CCN(C(=O)/C(C#N)=C/c3ccccc3)CC2)cc1`, with 1.4%.
In the case of `Nc1ccc(S(=O)(=O)Nc2nccc(/C=C/c3ccc(Br)s3)n2)cc1` it was 0.68%; in that of `CN(C)CCCN(Cc1cc2cc3c(cc2[nH]c1=O)OCCO3)C(=O)NC1CCCCC1`, 2.76%.
As to `COc1ccc(CNC(=O)C2CC(c3ccc(C(F)(F)F)cc3)=NO2)cc1` (stereo not given), the inhibition was 0.84%.
Then `O=C1c2ccccc2C(O)N1Cc1ccccc1` (stereo not given), with -4.18%; and `CC1=C/C(=N\OS(=O)(=O)c2ccccc2)C=CC1=O`, with 17.7%.
Regarding `COc1ccc(NC(=O)COc2ccc(C(=O)OCC(=O)N(C)C3CCS(=O)(=O)C3)cc2OC)cc1` (stereo not given), the inhibition is -0.66%.
Take `Cc1cc(C)nc(Nc2n[nH]c(-c3ccccc3N)n2)n1`: the inhibition was 4.42%.
Turning to `Cc1ccc(S(=O)(=O)NC(=O)N2CCCN(Cc3ccc(F)cc3)CC2)cc1`, the inhibition is 0.62%.
Then `Cc1ccc(-c2nc(SCC(=O)Nc3ccccc3OC(F)F)c3c(C)c(C(=O)O)sc3n2)cc1`, with 34.5% (active).
Turning to `O=C(N/N=C/c1ccc([N+](=O)[O-])cc1)c1c[nH]c2ccccc12`, the inhibition is -2.85%.
In the case of `CCOC(=O)c1c(NC(=O)CSc2nnc(CNc3ccc(C)cc3C)o2)sc(C)c1C` it was -0.54%; in that of `Cc1ccc(N(C(=O)C(F)(F)F)C(C(=O)NC2CCCCC2)c2ccncc2)cc1C` (stereo not given), 4.58%.
Consider `O=C1C(Cc2ccc(O)cc2)NC(=S)N1Cc1ccccc1` (stereo not given), for which the inhibition was 4.64%.
In the case of `C/C(=N\OCC(=O)O)c1ccc(Cl)cc1` it was 1.37%.
Then `Cc1c(Cl)cccc1NC(=S)NCc1ccc2c(c1)OCO2`, with 3.45%.
Then `O=S(=O)(NCCOc1cccc2cccnc12)c1ccc(F)cc1`, with -10.8%; and `COc1ccc(NC2=CC(=S)NC(C)(C)C2)cc1`, with 0.37%.
Consider `CC(C)NC(=S)NN=C1CCCCCCCCCCC1`, for which the inhibition was -4.16%.
In the case of `CC(Nc1nc(N2CCN(CCO)CC2)nc2ccccc12)c1ccccc1` (stereo not given) it was 1.5%.
Then `O=C(Cn1cnc2c(cnn2-c2ccccc2)c1=O)NCc1ccccc1`, with -7.03%; and `COc1cc(C(=O)OCc2ccc([N+](=O)[O-])cc2)cc(OC)c1OC`, with -2.12%.
As for `CNc1ccc(NC(C)=O)cc1[N+](=O)[O-]`, the inhibition was -0.25%.
As for `CC(C)=C(NC(=O)c1ccccc1)C(=O)N/N=C(\C)c1ccccc1O`, the inhibition was 2.96%.
In the case of `Cc1cc(C)c2c(c1)cc(C)c1nnc(SCC(=O)Nc3cc(C)on3)n12`, the inhibition is 0.38%.
